# High-throughput results deposited in PubChem by several laboratories.
# TWEAK-Fn14 inh: TWEAK-Fn14 signaling inhibition. TWEAK-stimulated Fn14 reporter cells, luciferase luminescence, 8 h. inhibition, % at 10 µM. 2% of 360,000 active. AID 1159606; in the data active = inhibition above about 50%
# TROY signal inh: TROY signaling inhibition | inhibition, % at 10 µM | Q293 LMP1-TROYcd NF-kB luciferase reporter, 4 h | 0.98% of 360,000 active;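 active = compounds whose plate-normalised and pattern-corrected inhibition of the luciferase reporter signal at the single screening dose is 50% or more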
# LMP1 NFkB inh: inhibitors of Epstein-Barr LMP1-induced NF-kappaB reporter; LMP1-induced NF-kappaB luciferase reporter cells, luminescence; inhibition, % at 12.5 µM; 0.69% of 350,000 active; AID 504558; in the data active = inhibition above about 41%;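 also: 0% = neutral control wells and 100% = reference inhibitor control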
# Peg3 promoter: inhibitors of Peg3 promoter | HeLa PEG-Prom luciferase reporter, luminescence, overnight | inhibition, % at 20 µM | 1.7% of 360,000 active;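 active = inhibition of at least 50% at 20 µM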
# MITF TRPM1 inh: inhibitors of MITF-driven TRPM1 promoter in melanoma cells | SK-MEL-5 TRPM1 promoter luciferase, 24 h | inhibition, % at 12.5 µM | 0.83% of 330,000 active;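 active = mean inhibition across replicates of 60% or more, whatever share of single replicates reaches that level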
# Shn3 3UTR inh: inhibitors of Schnurri-3 3'UTR reporter in osteoblasts; Clone20 osteoblast Shn3 3'UTR firefly luciferase, 24 h; inhibition, % at 12.5 µM; 0.52% of 360,000 active;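 active = mean inhibition of at least 75% with every replicate also reaching 75%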;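 also: 0% = median of neutral control wells and 100% = pilot-screen positive control compound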
# The depositor's hits bear a star; . = no result given. In the library only some 4.1% were active in any assay of this set; here they are far more common.
SMILES,TWEAK-Fn14 inh,TROY signal inh,LMP1 NFkB inh,Peg3 promoter,MITF TRPM1 inh,Shn3 3UTR inh
COC(=O)c1ccc(COc2ccc(/C=C(\C#N)c3nc4ccccc4[nH]3)cc2OC)o1,60*,5,-25,10,10,38
CCn1c(NCc2ccc(N(C)C)cc2)nc2ccccc21,-3,-22,-4,-86,-13,-18
Oc1cccc(C=Nc2cccc3ccccc23)c1O,101*,61*,-12,6,15,14
Cc1cc(C)c2nc(NC(=O)c3ccco3)sc2c1,59*,15,-42,-299,-24,-41
COc1ccc2[nH]c3c(N4CCN(Cc5ccc6c(c5)OCO6)CC4)ncnc3c2c1,38,51*,20,55*,5,60
O=S(=O)(NCCN1CCOCC1)c1cccc(C(F)(F)F)c1,0,-23,11,10,2,-7
COc1cccc(CC(=O)OCC(=O)c2cc(OC)c(OC)c(OC)c2)c1,-11,5,0,-5,2,-12
CN(Cc1nc2ccccc2c(=O)[nH]1)C(=O)COc1ccccc1Cc1ccccc1,0,-7,-5,-3,-2,4
CSc1nnnn1-c1ccc(Cl)cc1,-2,-2,4,-2,0,0
CC1CCC(NC(=O)c2ccc3c(c2)OCO3)CC1 (centres undefined),54*,0,17,-93,-1,-43
CCOC(=O)C(C(=O)OCC)c1cc(Br)c2noc3c2c1C(=O)c1ccccc1-3,20,11,10,113*,95*,99*
O=C(Nc1cccc(Cl)c1)c1nc[nH]c1C(=O)Nc1ccccc1F,-10,-2,-38,-15,.,-6
CCC1(C)Nc2ccccc2C(=O)N1O (centres undefined),3,58*,4,12,-8,-8
Cc1ccccc1OCCC(=O)N1CCN(S(=O)(=O)c2ccc(F)cc2)CC1,8,-35,-1,7,8,15
N#C/C(=C(/O)COC(=O)CCCNC(=O)c1ccc(Cl)cc1)c1nc2ccccc2[nH]1,-56,-5,-7,0,3,-9
Cc1ccc(S(=O)(=O)/N=C2\C(=O)c3ccccc3C([O-])=C2n2cc[n+](CCC(C)C)c2)cc1,2,3,-1,18,69*,-3
COc1cccc(C(=O)Oc2ccc(/C=N/Nc3ccc(C(=O)O)cc3)cc2OC)c1,60*,-5,-7,-78,13,-26
O=C(CN1C(=O)c2ccccc2S1(=O)=O)NCc1ccccc1Cl,-9,-5,0,-3,-1,4
Brc1ccc2ncnc(NCc3ccccc3)c2c1,82*,54*,60*,13,4,75
O=C1CC(c2ccccc2)=NN1c1ccccc1,-18,52*,1,37,-9,-5
CC(=O)Nc1ccc(N(CC(O)Cn2c3ccccc3c3ccccc32)S(=O)(=O)c2ccc(C)cc2)cc1 (centres undefined),47,31,-8,61*,10,29
CC(C)[C@H](NC(=O)N1c2ccccc2NC(=O)[C@@H]1C(C)C)C(=O)N1CCC(C(=O)O)CC1,18,-7,-8,-3,-8,-13
CC(C)CC(N)c1csc(NC(=O)NCCc2ccccc2)n1 (centres undefined),-11,1,.,25,.,-4
Cc1cc(N)n2nc(C)c(-c3ccc(Cl)cc3)c2n1,8,-9,-9,15,1,7
Cc1csc(NC(=O)CN2C(=O)C3CC=CCC3C2=O)n1 (centres undefined),73*,.,-4,5,10,20
SMILES,TWEAK-Fn14 inh,TROY signal inh,LMP1 NFkB inh,Peg3 promoter,MITF TRPM1 inh,Shn3 3UTR inh
Cc1cc(Cl)ccc1N(CC(=O)NCc1ccccc1)S(C)(=O)=O,9,6,-6,15,0,3
Cc1cccc(NC(=O)c2ccc(Cl)c(S(=O)(=O)N3CCCC3)c2)n1,-12,-14,-5,-69,-20,-9
COc1ccc(N2CCN(C(=O)c3sc4ncn(CC(=O)N5CCCCC5C)c(=O)c4c3C)CC2)cc1 (centres undefined),6,-1,4,-8,1,-24
O=C(N[C@@H]1C/C=C\C[C@H](CC(=O)N(CCO)Cc2ccccc2)C(=O)N[C@@H](Cc2ccccc2)COC1=O)OCC1c2ccccc2-c2ccccc21,0,7,-18,68*,4,32
O=C(Cc1ccccc1)NC1CCCCC1,-12,-13,.,-4,.,0
Cc1ccc(C(=O)O)c(C(=O)Nc2nc3ccccc3s2)c1,4,-7,2,-1,9,14
Cc1ccc(CNC(=O)CSc2c3c(nc4ccc(Cl)cc24)CCCC3)o1,-8,-17,8,26,16,84*
CCn1c(=O)n(CC(=O)NCC2CCCO2)c(=O)c2c3c(sc21)COC(C)(C)C3 (centres undefined),-17,-5,0,-6,8,3
CC(C)(C)[C@@H]1COC(=O)[C@@H](NC(=O)OCC2c3ccccc3-c3ccccc32)C/C=C\C[C@@H](CC(=O)NCCO)C(=O)N1,-18,-14,-6,4,8,86*
CCS(=O)(=O)c1nc(S(=O)(=O)c2ccc(C)cc2)c(N2CCCCCC2)s1,8,0,-1,30,.,-17
Cc1ccc(Cl)c(NC(=O)COC(=O)c2ccccc2C(=O)c2ccc(Cl)c([N+](=O)[O-])c2)c1Cl,100*,65*,73*,100*,87*,56
COc1ccc(Cc2nc3ccccc3c(=O)n2N)cc1OC,2,0,3,6,6,0
Oc1ccc(-c2csc(Nc3ccccn3)n2)cc1O,21,13,6,-180,-18,-75
c1ccc(-c2oc3ncnc(NCCCN4CCOCC4)c3c2-c2ccccc2)cc1,-23,9,8,39,5,12
CCOC(=O)c1cnc(-n2nc(C)cc2C)nc1NNc1nc(-c2ccccc2)cc(-c2ccccc2)n1,-2,14,75*,41,62*,92*
COc1ccc(/C=N/NC(=O)c2cccnc2)cc1CSc1nc2ccccc2s1,52*,50*,7,-17,21,-3
CN1CCN(C(=O)CC2(CC(=O)O)CCCC2)CC1,10,16,-2,11,29,-1
NC(=O)c1nnn(Cc2cc(Cl)c(C(=O)c3ccc(Cl)cc3)c(Cl)c2)c1N,30,24,.,.,.,.
ClC1=C(Cl)C(Cl)=C(Cl)C1=C/C=C/c1ccccc1,23,-4,70*,107*,92*,90*
O=C(Nc1ccc(N2CCN(C(=O)c3ccccc3)CC2)cc1)c1ccc2c(c1)OCO2,0,1,5,-32,-9,22
CCn1nc(C)cc1-c1nnc(SCC(=O)Nc2ccccc2)n1CCCOC,7,-4,2,11,2,7
Cc1ccc(NNC(=O)C(O)(c2cccc(C(F)(F)F)c2)c2cccc(C(F)(F)F)c2)cc1,22,43,-10,67*,6,24
